Targets with a hit are over-represented here; the source holds about 7,900 in all. About 0.6% of all pairs of compound and target were hits. Unmarked numbers belong to inactive results.
What was measured:
Experiment in all cases: log2 fold change, soluble protein after heating vs DMSO (PISA); higher = thermal stabilisation; K562 cells, 10 uM, 30 min; active = over 0.2 and 3.5 SD of the protein, either way, in both replicates (recomputed)
[1] = compound: CC[C@@H]1C(=O)N(C)c2cnc(Nc3ccc(C(=O)NC4CCN(C)CC4)cc3OC)nc2N1C1CCCC1
Outline: (§1)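 Aliquots of K562 cells (2×10^6 cells/mL) treated with 10 μM compound for 30 min were heated for 3 min over 48°C-58°C. After pooling and extraction in PBS with 0.5% NP-40 at 4°C, soluble protein from a 21,000xg, 90 min spin was quantified by TMTpro 16plex LC-MS/MS with channel sums equalised. Thermal stability is expressed against control samples, from duplicates, as a log2 fold change.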

volasertib = compound: CC[C@@H]1C(=O)N(C)c2cnc(Nc3ccc(C(=O)N[C@H]4CC[C@H](N5CCN(CC6CC6)CC5)CC4)cc3OC)nc2N1C(C)C [volasertib]
Outline: as §1

[2] = compound: CC[C@H](C)N1C=C(C2=C(C=C(C=C21)C3=CN=C(C=C3)N4CCNCC4)C(=O)NCC5=C(C=C(NC5=O)C)C)C
Outline: as §1

epoxomicin = compound: CC[C@H](C)[C@@H](C(=O)N[C@@H]([C@@H](C)O)C(=O)N[C@@H](CC(C)C)C(=O)[C@]1(CO1)C)NC(=O)[C@H]([C@@H](C)CC)N(C)C(=O)C [epoxomicin]
Outline: as §1

[3] = compound: CCn1c(C(=O)N(C2CC2)C2CC2)cc2c3c(ncn3C)c(Nc3cc(C)n(C)n3)nc21
Outline: as §1

[4] = compound: CCn1cc(-c2ccnc3[nH]c(-c4cccc(CN(C)C)c4)cc23)c(-c2ccc(NC(=O)N(C)C)cc2)n1
Outline: as §1

[5] = compound: CN(C)CC(=O)Nc1ccc2[nH]c(=O)c3ccccc3c2c1
Outline: as §1

rosiglitazone = compound: CN(CCOC1=CC=C(C=C1)C[C@H]2C(=O)NC(=O)S2)C3=CC=CC=N3 (racemic) [rosiglitazone]
Outline: as §1

[6] = compound: CN1C2=C(C3=C1C(=O)N(N=C3)CC4=CC(=CC=C4)N)SC(=C2)S(=O)C
Outline: as §1

[7] = compound: CN1CCC(CNc2ccc3ncc(-c4cccc(OC(F)(F)F)c4)n3n2)CC1
Outline: as §1

saracatinib = compound: CN1CCN(CCOc2cc(OC3CCOCC3)c3c(Nc4c(Cl)ccc5c4OCO5)ncnc3c2)CC1 [saracatinib]
Outline: as §1

sotrastaurin = compound: CN1CCN(c2nc(C3=C(c4c[nH]c5ccccc45)C(=O)NC3=O)c3ccccc3n2)CC1 [sotrastaurin]
Outline: as §1

alvocidib = compound: CN1CC[C@H](c2c(O)cc(O)c3c(=O)cc(-c4ccccc4Cl)oc23)[C@H](O)C1 [alvocidib]
Outline: as §1

Tubastatin A = compound: CN1CCc2c(c3ccccc3n2Cc2ccc(C(=O)NO)cc2)C1 [Tubastatin A]
Outline: as §1

[8] = compound: CNC(=O)C1=CC=CC=C1NC2=NC(=NC=C2Cl)NC3=C(C=C(C=C3)N4CCOCC4)OC
Outline: as §1

defactinib = compound: CNC(=O)c1ccc(Nc2ncc(C(F)(F)F)c(NCc3nccnc3N(C)S(C)(=O)=O)n2)cc1 [defactinib]
Outline: as §1

rucaparib = compound: CNCc1ccc(-c2[nH]c3cc(F)cc4c3c2CCNC4=O)cc1 [rucaparib]
Outline: as §1

[9] = compound: CNc1nc(-c2ccc3c(N)n[nH]c3c2)cc(N2C[C@@H](C(=O)NC3CCCCC3)CC[C@H]2C)n1
Outline: as §1

encorafenib = compound: COC(=O)N[C@@H](C)CNc1nccc(-c2cn(C(C)C)nc2-c2cc(Cl)cc(NS(C)(=O)=O)c2F)n1 [encorafenib]
Outline: as §1

[10] = compound: COC(=O)[C@H](CCSC)NC(=O)C1=C(C=C(C=C1)NC[C@H](CS)N)C2=CC=CC=C2
Outline: as §1

UniProt Q9UKL6, sequence (Q9UKL6 whole entry, looked up): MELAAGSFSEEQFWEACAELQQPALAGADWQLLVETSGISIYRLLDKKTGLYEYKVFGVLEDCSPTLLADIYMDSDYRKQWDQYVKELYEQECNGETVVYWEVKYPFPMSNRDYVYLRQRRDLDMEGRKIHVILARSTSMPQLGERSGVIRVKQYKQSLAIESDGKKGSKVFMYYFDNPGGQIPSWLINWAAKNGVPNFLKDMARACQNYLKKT
UniProt P51665, sequence (P51665 whole entry, looked up): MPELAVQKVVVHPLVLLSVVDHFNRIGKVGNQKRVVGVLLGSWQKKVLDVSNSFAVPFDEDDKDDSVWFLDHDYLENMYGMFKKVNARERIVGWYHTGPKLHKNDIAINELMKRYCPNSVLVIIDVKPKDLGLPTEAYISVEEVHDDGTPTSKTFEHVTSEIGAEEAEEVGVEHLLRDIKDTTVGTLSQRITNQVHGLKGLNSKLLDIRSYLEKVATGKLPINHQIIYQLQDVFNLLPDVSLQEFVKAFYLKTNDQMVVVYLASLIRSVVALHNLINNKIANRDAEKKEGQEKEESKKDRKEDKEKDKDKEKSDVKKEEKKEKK
UniProt Q8NBL1, sequence (Q8NBL1 whole entry, looked up): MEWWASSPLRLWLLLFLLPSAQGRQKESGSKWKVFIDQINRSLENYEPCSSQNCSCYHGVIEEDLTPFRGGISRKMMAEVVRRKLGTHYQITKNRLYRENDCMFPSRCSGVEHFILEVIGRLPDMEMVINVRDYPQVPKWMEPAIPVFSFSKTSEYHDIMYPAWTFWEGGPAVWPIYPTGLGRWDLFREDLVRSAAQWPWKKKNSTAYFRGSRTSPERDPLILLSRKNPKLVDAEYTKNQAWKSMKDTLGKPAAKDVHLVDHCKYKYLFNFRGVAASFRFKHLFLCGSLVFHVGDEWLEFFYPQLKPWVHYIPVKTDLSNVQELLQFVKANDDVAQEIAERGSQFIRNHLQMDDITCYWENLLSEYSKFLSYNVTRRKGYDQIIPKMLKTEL
UniProt P62136, sequence (P62136 whole entry, looked up): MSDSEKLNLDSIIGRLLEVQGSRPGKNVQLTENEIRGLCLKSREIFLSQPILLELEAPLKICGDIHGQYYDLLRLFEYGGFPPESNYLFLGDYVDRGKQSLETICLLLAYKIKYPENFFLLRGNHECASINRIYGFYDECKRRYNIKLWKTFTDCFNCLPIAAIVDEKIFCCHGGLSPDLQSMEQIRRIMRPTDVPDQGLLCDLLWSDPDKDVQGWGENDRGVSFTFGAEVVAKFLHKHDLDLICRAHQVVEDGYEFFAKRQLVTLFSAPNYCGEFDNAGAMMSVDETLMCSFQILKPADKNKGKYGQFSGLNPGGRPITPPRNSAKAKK
UniProt Q9UBV8, sequence (Q9UBV8 whole entry, looked up): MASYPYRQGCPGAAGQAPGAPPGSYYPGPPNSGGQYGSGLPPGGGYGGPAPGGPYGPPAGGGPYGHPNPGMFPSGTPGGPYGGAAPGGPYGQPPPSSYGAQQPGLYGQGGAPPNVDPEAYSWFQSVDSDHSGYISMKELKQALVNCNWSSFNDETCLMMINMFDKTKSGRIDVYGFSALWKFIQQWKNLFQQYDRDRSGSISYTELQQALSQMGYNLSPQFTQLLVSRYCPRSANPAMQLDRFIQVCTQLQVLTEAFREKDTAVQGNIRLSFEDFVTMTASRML
UniProt Q32M88, sequence (Q32M88 whole entry, looked up): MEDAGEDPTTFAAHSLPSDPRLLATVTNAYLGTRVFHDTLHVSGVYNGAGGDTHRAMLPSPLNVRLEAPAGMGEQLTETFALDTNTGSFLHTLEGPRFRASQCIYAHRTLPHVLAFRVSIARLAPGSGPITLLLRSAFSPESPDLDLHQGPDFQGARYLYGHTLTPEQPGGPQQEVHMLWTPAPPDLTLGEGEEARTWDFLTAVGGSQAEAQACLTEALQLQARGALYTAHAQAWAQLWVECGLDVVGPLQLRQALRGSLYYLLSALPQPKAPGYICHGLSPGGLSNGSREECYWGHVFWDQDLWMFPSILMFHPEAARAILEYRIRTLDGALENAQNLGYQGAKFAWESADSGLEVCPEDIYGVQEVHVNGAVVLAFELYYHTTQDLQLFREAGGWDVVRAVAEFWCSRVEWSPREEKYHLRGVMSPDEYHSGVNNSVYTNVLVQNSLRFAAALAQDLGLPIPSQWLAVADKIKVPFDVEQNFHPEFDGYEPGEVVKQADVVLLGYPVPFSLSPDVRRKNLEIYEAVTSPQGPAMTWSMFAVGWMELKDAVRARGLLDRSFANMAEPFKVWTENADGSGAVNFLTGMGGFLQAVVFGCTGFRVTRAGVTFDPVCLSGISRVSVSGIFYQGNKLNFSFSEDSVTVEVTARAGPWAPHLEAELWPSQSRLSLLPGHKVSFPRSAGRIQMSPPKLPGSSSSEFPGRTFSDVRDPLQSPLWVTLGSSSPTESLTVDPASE
UniProt P54619, sequence (P54619 whole entry, looked up): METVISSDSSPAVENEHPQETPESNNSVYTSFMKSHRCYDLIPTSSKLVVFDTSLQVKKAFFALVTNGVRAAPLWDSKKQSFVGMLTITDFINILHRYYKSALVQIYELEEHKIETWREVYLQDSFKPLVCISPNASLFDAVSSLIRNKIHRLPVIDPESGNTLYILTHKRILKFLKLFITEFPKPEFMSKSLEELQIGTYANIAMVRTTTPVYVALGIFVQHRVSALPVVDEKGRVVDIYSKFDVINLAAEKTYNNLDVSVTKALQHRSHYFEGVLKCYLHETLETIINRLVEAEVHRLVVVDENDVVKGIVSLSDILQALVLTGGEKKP
UniProt P62333, sequence (P62333 whole entry, looked up): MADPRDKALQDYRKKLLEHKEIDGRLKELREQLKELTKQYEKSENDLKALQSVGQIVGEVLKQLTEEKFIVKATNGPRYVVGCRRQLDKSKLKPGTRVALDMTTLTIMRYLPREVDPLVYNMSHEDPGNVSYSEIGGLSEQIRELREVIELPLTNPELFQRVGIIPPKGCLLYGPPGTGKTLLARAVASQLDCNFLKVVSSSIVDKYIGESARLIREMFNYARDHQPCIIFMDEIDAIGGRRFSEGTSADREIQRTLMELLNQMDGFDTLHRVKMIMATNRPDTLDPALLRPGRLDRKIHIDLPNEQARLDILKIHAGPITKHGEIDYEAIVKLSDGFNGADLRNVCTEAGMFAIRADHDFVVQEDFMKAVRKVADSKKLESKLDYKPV
UniProt O96013, sequence (O96013 whole entry, looked up): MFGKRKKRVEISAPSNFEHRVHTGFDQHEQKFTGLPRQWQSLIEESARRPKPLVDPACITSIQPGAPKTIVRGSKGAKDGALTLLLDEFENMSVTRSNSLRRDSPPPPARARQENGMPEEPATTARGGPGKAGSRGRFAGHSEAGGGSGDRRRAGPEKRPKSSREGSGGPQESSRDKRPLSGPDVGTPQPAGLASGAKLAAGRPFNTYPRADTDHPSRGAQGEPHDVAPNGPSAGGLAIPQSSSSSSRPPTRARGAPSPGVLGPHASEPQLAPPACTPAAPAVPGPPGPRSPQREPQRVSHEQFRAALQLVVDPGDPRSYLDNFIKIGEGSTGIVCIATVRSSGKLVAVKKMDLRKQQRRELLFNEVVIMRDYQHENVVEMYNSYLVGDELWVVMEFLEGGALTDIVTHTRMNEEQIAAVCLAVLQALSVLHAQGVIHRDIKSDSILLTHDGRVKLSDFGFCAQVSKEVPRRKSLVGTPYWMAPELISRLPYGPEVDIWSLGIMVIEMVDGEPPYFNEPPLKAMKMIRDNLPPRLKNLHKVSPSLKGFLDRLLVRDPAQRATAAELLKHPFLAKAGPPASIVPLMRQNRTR
UniProt Q9Y5K3, sequence (Q9Y5K3 whole entry, looked up): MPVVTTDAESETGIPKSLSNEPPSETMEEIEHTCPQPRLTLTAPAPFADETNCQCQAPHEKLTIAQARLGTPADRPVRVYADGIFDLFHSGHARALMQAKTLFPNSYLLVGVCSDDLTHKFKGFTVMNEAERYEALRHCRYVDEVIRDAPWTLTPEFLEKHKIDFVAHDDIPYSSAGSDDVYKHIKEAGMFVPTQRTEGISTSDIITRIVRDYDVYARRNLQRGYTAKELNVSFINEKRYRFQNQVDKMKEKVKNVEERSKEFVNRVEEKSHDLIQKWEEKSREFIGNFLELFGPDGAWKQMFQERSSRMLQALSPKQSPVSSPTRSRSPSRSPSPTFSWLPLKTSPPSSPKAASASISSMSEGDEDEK
UniProt Q04759, sequence (Q04759 whole entry, looked up): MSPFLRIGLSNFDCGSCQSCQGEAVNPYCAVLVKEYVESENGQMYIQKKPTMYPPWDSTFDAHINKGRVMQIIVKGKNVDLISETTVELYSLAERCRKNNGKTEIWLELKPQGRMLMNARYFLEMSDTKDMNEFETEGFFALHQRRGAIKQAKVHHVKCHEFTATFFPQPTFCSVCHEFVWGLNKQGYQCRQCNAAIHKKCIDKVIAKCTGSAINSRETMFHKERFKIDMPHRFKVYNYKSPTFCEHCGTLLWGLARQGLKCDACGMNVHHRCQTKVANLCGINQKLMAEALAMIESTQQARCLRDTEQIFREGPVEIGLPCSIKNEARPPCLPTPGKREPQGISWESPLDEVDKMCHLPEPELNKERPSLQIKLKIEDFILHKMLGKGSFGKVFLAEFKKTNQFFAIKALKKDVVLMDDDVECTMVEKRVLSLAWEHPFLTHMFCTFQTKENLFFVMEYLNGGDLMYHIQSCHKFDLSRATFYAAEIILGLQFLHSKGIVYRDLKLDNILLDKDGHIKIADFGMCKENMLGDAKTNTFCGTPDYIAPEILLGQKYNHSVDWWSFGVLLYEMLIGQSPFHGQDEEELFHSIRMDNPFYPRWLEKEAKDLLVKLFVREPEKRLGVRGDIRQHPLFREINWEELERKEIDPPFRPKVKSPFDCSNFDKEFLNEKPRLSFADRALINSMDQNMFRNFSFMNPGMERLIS

Target | log2 fold change [1] | log2 fold change (volasertib) | log2 fold change [2] | log2 fold change (epoxomicin) | log2 fold change [3] | log2 fold change [4] | log2 fold change [5] | log2 fold change (rosiglitazone) | log2 fold change [6] | log2 fold change [7] | log2 fold change (saracatinib) | log2 fold change (sotrastaurin) | log2 fold change (alvocidib) | log2 fold change (Tubastatin A) | log2 fold change [8] | log2 fold change (defactinib) | log2 fold change (rucaparib) | log2 fold change [9] | log2 fold change (encorafenib) | log2 fold change [10]
PSMD8 (UniProt P48556) | 0.054 | 0.25 | -0.01 | -0.286 (active) | 0.022 | 0.039 | -0.037 | -0.048 | 0.035 | 0.016 | -0.039 | -0.032 | 0.135 | 0.003 | -0.009 | 0.1 | 0.003 | 0.028 | 0.041 | 0.043
PPIL4 (UniProt Q8WUA2) | -0.024 | -0.253 (active) | 0.043 | 0.011 | -0.051 | 0.047 | 0.007 | -0.03 | 0.022 | -0.098 | -0.012 | -0.072 | -0.071 | -0.005 | -0.123 | -0.108 | 0.07 | 0.024 | 0.086 | -0.031
POGLUT1 (UniProt Q8NBL1) | 0.007 | -0.054 | 0.013 | 0.012 | -0.051 | 0.089 | -0.083 | -0.019 | 0.039 | 0.26 (active) | -0.124 | 0 | 0.06 | 0.009 | -0.004 | 0.039 | 0.069 | -0.063 | 0.015 | 0.042
PCYT1B (UniProt Q9Y5K3) | -0.105 | -0.315 (active) | 0.08 | 0.001 | -0.033 | 0 | 0.012 | 0.041 | -0.007 | 0.035 | 0.133 | -0.13 | -0.236 | -0.028 | -0.028 | -0.162 | -0.139 | -0.036 | 0.04 | -0.029
PAK4 (UniProt O96013) | -0.026 | -0.088 | -0.026 | -0.017 | 0.009 | -0.059 | -0.012 | 0.062 | 0.049 | -0.083 | -0.047 | 0.098 | -0.06 | 0.005 | -0.012 | -0.017 | -0.067 | 0 | 0.085 | 0.03
PPP1CA (UniProt P62136) | -0.014 | -0.061 | 0.003 | 0.02 | 0.011 | -0.041 | -0.033 | 0.015 | -0.077 | 0.011 | 0.036 | -0.03 | -0.027 | -0.024 | -0.009 | -0.033 | -0.008 | -0.028 | -0.009 | 0.018
PSMD7 (UniProt P51665) | 0.027 | 0.205 | 0 | -0.236 | 0.01 | 0.027 | -0.019 | -0.047 | 0.083 | 0.06 | -0.018 | -0.028 | 0.088 | 0.001 | 0.015 | 0.079 | 0.063 | 0.022 | 0.03 | 0.017
PGGHG (UniProt Q32M88) | 0.012 | 0.098 | 0.051 | 0.011 | -0.094 | -0.025 | 0.069 | 0.029 | -0.025 | -0.096 | 0.061 | -0.014 | 0.009 | 0.04 | -0.029 | 0.127 | 0.02 | 0.017 | -0.086 | -0.02
PEF1 (UniProt Q9UBV8) | -0.144 | -0.329 (active) | 0.035 | 0.101 | 0.045 | 0.002 | -0.061 | -0.022 | -0.005 | 0.048 | 0 | 0.053 | -0.006 | -0.004 | 0.049 | -0.01 | -0.019 | -0.014 | -0.025 | -0.003
PRKCQ (UniProt Q04759) | -0.11 | -0.17 | 0.031 | 0.001 | -0.028 | -0.047 | 0.021 | 0.049 | -0.014 | -0.496 (active) | -0.034 | -0.903 (active) | -0.185 | 0.017 | -0.047 | -0.03 | 0.003 | 0.002 | 0.043 | -0.025
PSMC6 (UniProt P62333) | 0.033 | 0.178 | -0.021 | -0.312 (active) | -0.012 | 0.029 | -0.03 | -0.038 | 0.009 | 0.018 | -0.01 | 0.015 | 0.09 | -0.025 | -0.003 | 0.079 | 0.04 | 0.009 | 0.035 | 0.026
PCTP (UniProt Q9UKL6) | -0.017 | -0.012 | -0.067 | 0.039 | -0.058 | -0.055 | -0.005 | 0.025 | -0.011 | -0.279 (active) | 0.083 | -0.016 | 0.014 | -0.002 | 0 | -0.037 | -0.056 | 0.039 | -0.032 | 0.094
PXK (UniProt Q7Z7A4) | -0.136 | -0.077 | 0.04 | 0.029 | 0.004 | -0.012 | 0.027 | 0.046 | -0.028 | -0.208 | -0.023 | 0.004 | -0.055 | -0.033 | 0.03 | -0.025 | -0.027 | -0.007 | 0.08 | -0.048
PPT1 (UniProt P50897) | -1.41 (active) | -1.9 (active) | -0.041 | 0.014 | 0.015 | 0.01 | -0.009 | -0.008 | -0.035 | -0.925 (active) | -0.007 | 0.029 | 0.005 | -0.038 | 0.024 | 0.024 | 0.047 | -0.019 | -0.023 | -0.002
PRKAG1 isoform 3 (UniProt P54619) | -0.018 | -0.207 | 0.048 | -0.024 | 0.002 | -0.033 | -0.015 | 0.033 | -0.009 | -0.299 (active) | -0.016 | 0.04 | -0.062 | 0.01 | -0.184 | -0.081 | -0.005 | -0.026 | 0.026 | -0.014

Reference: the supplement of paper PMC10849652
